# Results reported in PMC12864922, “TDP-43 directly inhibits mRNA accumulation in neurites through modulation of mRNA stability”.
# In all, about 9,900 sequences were measured (“r (bound/input frequency ratio)”: median about 0.7, highest 2% from about 6.5 on). This is one part of a sample in which the highest values are shown more often than they occur.
# B1: ENSMUSG00000061578.946|Ksr2 (ssRNA)
# RNA: GGGAGUUCUACAGUCCGACGAUCGCUUCGAUAUCCGCAUGCUAAACAAGAAGACUGCAUGUUAACGCUCCUGCCACUGUUGCCCCUUCCUUUACCCUUGGCAGACAUUGCUAAUCAAUCUCAGCACAGUUUCCAACCACAGUCAUAGAACAUUUGCCACAAAGGCCCUGGAUGUGACUAUAUGUGCUGAGAAGGGAAGGUAGUUUUCCCCCAGAAAGUCCCUUCUAAUAAACAUUGAUGACUUUAGAAUCCAUGACUCAGAAUUUUCCAGAGACCCAAUCCCUCGGGGUCCACUUAGUGAUGGCUCUUGCGGUCGCACUAGUGUGGAAUUCUCGGGUGUCAAGG
# B2: ENSMUSG00000058297.101|Spock2|105:110 (ssRNA)
# RNA: GGGAGUUCUACAGUCCGACGAUCGCUUCGAUAUCCGCAUGCUAAUUUGAUAUGAAAGCCCCACCACGGUCUUGUGGUGAUGAGGCAGGACCUGUACACACAGCAAGGCUUACUAUCCGUCUCCUGACAUCCGAAGAGCUCGUCGCAGCACACACUAAUGGCCCUUGGGCUGCACGUGGUUAAGCAUAGCUGUCUCUGUGGCCCAACACAAAGAGGUAAACUUACUUAAAACACAGGGGUUUUGUUGCUGUUUGUUUUUUGUUAGUUUGUUUGUUGAUAAUUGGAUUGAGGAGUUAAUCCUCUGCUCUUGCGGUCGCACUAGUGUGGAAUUCUCGGGUGUCAAGG
# B3: ENSMUSG00000029636.282|Wasf3 (ssRNA)
# RNA: GGGAGUUCUACAGUCCGACGAUCGCUUCGAUAUCCGCAUGCUAGCGCCAUGGCCAUCCUGGAGCCUGCGCACACGUGGCCGCUGCUGUGACUCGCUGUCCUUGGUAAUUGGUGAGAGGCUUUUUCUUUCUUUCUCAGUUCUGCUUUUCCACACUGAGACCCACCAUGUUGACAUCAUCCUCGCGACGUUGACAUUUGAGCCUUUUGUUCUGUCUCCCAUGUGCCCUGUAGAACCCAGCACUCAUGUUUGGCAAAACUUUUUUUGGUAAGGUCCUUAUGCUCUCAGGGUGGAGGGAAGACAUUACUCUUGCGGUCGCACUAGUGUGGAAUUCUCGGGUGUCAAGG
# B4: ENSMUSG00000058297.560|Spock2 (ssRNA)
# RNA: GGGAGUUCUACAGUCCGACGAUCGCUUCGAUAUCCGCAUGCUAACCUGGGGGUGCAAAAGGAGAUUCAAGACAUCCGUACCAAGUCAGGCAGAGCUACCCGCUUCUCAGCCCGUGUCCCACUUAAAACCGUCCGAUGUGUAAUCACUGAGCUUAGAGUUAAACAUUGUGGUCAAGUGCUUGGGUUCCGUCUGUAGAUUUAAGUGCUGACGUUGUAUCUCUCAGUAAUUUUAGAUGUCUUUUAAAAAAUCUGAACAAGUGUUAGACCCGUGUGUGCGUUGGUGGGCACUCAAGCAUCCCGUGGGCUCUUGCGGUCGCACUAGUGUGGAAUUCUCGGGUGUCAAGG
# B5: ENSMUSG00000031028.59|Tub|169:181;199:203 (ssRNA)
# RNA: GGGAGUUCUACAGUCCGACGAUCGCUUCGAUAUCCGCAUGCUACCCAGUCCUGGGUCAGUCCCCUGCUGCAGUGGUGUUAUCACACCGGAAAGCCUCUUCACCUGGAGGUACAGAGGGAGAGGAAGCACAAGCCUGGCUGCUGUGGCUCAGCCAUCCACUCAGCCUACGAGUCAGAGACAGUGGGUGUCCCGGGAAGCAGGGGUACAGUGACACACACACAUACUACAGGGCACUCAAGCUCAUACUAGAAAAAGCUCUGGUGGUCAGCAGAAAGCACUCCCACUUCAAAAGGGCCCAUUAGGCUCUUGCGGUCGCACUAGUGUGGAAUUCUCGGGUGUCAAGG
# B6: ENSMUSG00000034801.92|Sos2 (ssRNA)
# RNA: GGGAGUUCUACAGUCCGACGAUCGCUUCGAUAUCCGCAUGCUACAGAGCAAGUCCCAGGACAGCCAGGGCUACACAAAAAAACCUUGUCUCAAAAGUCAAAAUACAAACAAAAGAGAGAAAAGGAAGGAAGGAAAGAAUUUGAAAUAUUAAAAUGCAAAAGCCCUUCACCAUAGCCCCCAGGUGAUCAGCAGCAUUGCUUCCUCGGCUCCCCAGUGCUGCCCUAGGCCAGUAUAAAGACUCUGUAUUGCACUGUAGACUCUGCUAGCAGACGGCACUGAGAGGAGCCAGCGCUCGAGGGCGUUCUCUUGCGGUCGCACUAGUGUGGAAUUCUCGGGUGUCAAGG
# B7: ENSMUSG00000090935.132|Synj2bp|162:172 (ssRNA)
# RNA: GGGAGUUCUACAGUCCGACGAUCGCUUCGAUAUCCGCAUGCUAUCUCUCUCUCACUCACCAUCUCUGACAUCCUCCCAUAUUCUUUCUCCUCCACAUAGCCAAUACAAGAUUUAAAGUGACUGCUUAUCACCCAAAACCCUGCUAUUCAAAAUCUCCUAUUCUAAUGGAAGAGUACAGGGGUUAUUUGAAGAAAAGCUGUGGUGCACACACACACGGGGAAGCCUUGCUUAGAAUGAAUGAGAAGUUACAUAUUUUACUAGGACUGCCAAUAAAAACUCAGCUAUCAUCCAAAGAGGAAAAGCCUCUUGCGGUCGCACUAGUGUGGAAUUCUCGGGUGUCAAGG
# B8: ENSMUSG00000029028.117|Lrrc47 (ssRNA)
# RNA: GGGAGUUCUACAGUCCGACGAUCGCUUCGAUAUCCGCAUGCUAGCUCCAAUGUGACUCUCCUGUCUCCUGUCCUCAUGGAUCACUCAGUAACUGCUGGGGAUGUUCUGAAUCAUGUGGCCUGUGGCCGUGCUGGAGAGUCAGGUUGAACGCAGGCAUUCUAUUGAACAGUAUUUAUUUUUCUACAACAUGUUAAUAGAAUUUUUUUUUAAAUCAGCUGUGCAUAGACAGUUGAGAACAUCAUGUUGUGAGUGUAAUCUUCUUAGAGCUUGUUUCCAGGCACCGUGCUGCCGCCAUGCUCCCAGCUCUUGCGGUCGCACUAGUGUGGAAUUCUCGGGUGUCAAGG
# B9: ENSMUSG00000029028.162|Lrrc47|217:221 (ssRNA)
# RNA: GGGAGUUCUACAGUCCGACGAUCGCUUCGAUAUCCGCAUGCUAGCCUUCCACGGCUGUGCUUGGAACUGUAGUGCUGGUCGUUGUUGGCACAUCUGCGCCUUGGCCAAGGAAGUUAUCUAUGUCCGUGUAGUCCUUUGUAGUCAGACAGAUGCUUCGUGGACUGUGCCUCACACAUGGCCCUGCAGGCUCCAUGUCAGCGUGUCCCACUAUUCAUGUCCCAUCUCUGUGCAUCCUGACUGCGCACAUCCCAUCUCCGCAACACAACGCAUCUGUACCAGCACACAGCUGCCAUCCCUCGAGCCCUCUUGCGGUCGCACUAGUGUGGAAUUCUCGGGUGUCAAGG
# Target: TDP-43 (Homo sapiens, UniProt Q13148 1-414)
# Sequence (Q13148 whole entry): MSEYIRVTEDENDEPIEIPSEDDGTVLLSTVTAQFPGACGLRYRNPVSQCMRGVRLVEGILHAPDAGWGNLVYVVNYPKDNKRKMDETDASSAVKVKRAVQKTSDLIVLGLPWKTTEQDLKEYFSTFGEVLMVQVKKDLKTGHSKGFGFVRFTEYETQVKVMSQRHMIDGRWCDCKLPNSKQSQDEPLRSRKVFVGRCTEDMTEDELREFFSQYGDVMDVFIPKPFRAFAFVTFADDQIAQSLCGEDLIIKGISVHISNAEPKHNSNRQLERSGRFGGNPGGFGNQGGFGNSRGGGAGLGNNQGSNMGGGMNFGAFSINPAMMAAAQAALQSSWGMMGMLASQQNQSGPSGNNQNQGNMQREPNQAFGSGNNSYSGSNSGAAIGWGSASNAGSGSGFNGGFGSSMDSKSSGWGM
# Experiment: RNA Bind-n-Seq with designed 260-mer pool; 25 mM Tris-HCl, 150 mM KCl, 3 mM MgCl2, BSA (printed 500 mg/mL), 20 units/mL SUPERase IN; pH not stated; 500 nM RNA pool, 1 h, 4 C; TDP-43 5, 50, 500 nM; high values mean tight binding
# Conditions: protein: recombinant; tags: SBP (GST cleaved off with PreScission; pGEX-GST-SBP)
# Outline: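 Duplicate measurements used two independent batches of recombinant SBP-tagged TDP-43, which was captured on streptavidin beads at 5, 50 or 500 nM. The beads were incubated with 500 nM of an in vitro-transcribed 260-nt 3′ UTR oligo pool for 1 h at 4 °C in 25 mM Tris-HCl, 150 mM KCl, 3 mM MgCl2, BSA and SUPERase IN. After washing, biotin elution, reverse transcription, PCR amplification and sequencing, binding was expressed as R: each oligo's normalized read abundance in the bound sample over its abundance in input.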
row,Binder,binding signal
1,B1,0.389 R (bound/input frequency ratio)
2,B2,1.12 R (bound/input frequency ratio)
3,B3,0.86 R (bound/input frequency ratio)
4,B4,0.604 R (bound/input frequency ratio)
5,B5,0.754 R (bound/input frequency ratio)
6,B6,0.552 R (bound/input frequency ratio)
7,B7,0.765 R (bound/input frequency ratio)
8,B8,0.231 R (bound/input frequency ratio)
9,B9,0.706 R (bound/input frequency ratio)
